A number with no mark means an inactive call. No rule for the calls is given here.
test system: HIV-1 nucleocapsid protein NCp7 (binding to TG oligonucleotide); test: HIV Nucleocapsid (AID 346); settings: HIV-1 NC / fluorescein-TGTGTGTG probe, fluorescence polarization;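 also: potency is for inhibitors that block NC binding and lower polarization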
Description: NCGC Assay Overview: HIV-1 nucleocapsid protein (HIV-1 NC) is a small (6.5 kDa) basic zinc-finger protein which participates in packaging of viral genomic RNA. The spacing and metal-chelating residues (3 Cys, 1 His) of the Cys-X2-Cys-X4-His-X4-Cys Zn fingers are conserved among all known retroviruses (J. Med. Chem. 1998, 41, 1371-1381). HIV-1 NC was assayed for its binding to the consensus sequence single-stranded 5'-TGTGTGTG. […] High salt was included to increase the stringency of binding and inhibitor screen. Reducing agents and zinc were present to stabilize the nucleocapsid zinc-finger protein.
NCGC Assay Protocol Summary: Buffer. Hepes pH 7.5, 250mM NaCl, 1uM ZnCl2. 0.004% polyethylene glycol 20000. TCEP (100 uM) and 2-Mercaptoethanol (5 mM), added fresh the day of the experiment. Reagents/Controls. 10 nM TG4xF only in columns 3 and 4 as negative control. 10 nM TG4xF/100 nM HIV-1 NC in columns 1, 2, 5-48. Titration of control compound NSC-13778 (from 20 mM, then 1:2) pin-transferred to column 2. Assay Steps. Two uL of reagents were dispensed to 1536-well Kalypsys black plates. The plates were centrifuged for 1 min at 1000 rpm. Compounds and controls (20 nL) were transferred via Kalypsys PinTool. The plates were incubated for 1 hr at room temperature, and then read on ViewLux (Perkin-Elmer). High-throughput CCD imager using fluorescein polarization filter set and 45 seconds exposure time.
Potency is read from the fitted curve at half-maximal effect.

Row | SMILES | Potency [µM]
1 | CN(C)C(=O)c1ccc(-c2ccc3ncnc(NCc4cccs4)c3c2)cc1 | > 20
2 | CN(C)c1ccc(-c2cncnc2NCc2ccccc2)cc1 | > 20
3 | FC(F)(F)c1ccccc1-c1nc(NC2CCNCC2)c2ccccc2n1 | > 20
4 | c1cncc(-c2cc(-n3ccnc3)ncn2)c1 | > 20
5 | COC(=O)N1CCC[C@@]2(CCN(Cc3cc(C(F)(F)F)cc(C(F)(F)F)c3)C2)C1 | > 20
6 | CC(=O)NCCNc1nc(-c2ccc3c(c2)OCO3)nc2ccccc12 | > 20
7 | c1ccc(Nc2ncnc3ccc(-c4ccc5c(c4)OCO5)cc23)cc1 | > 20
8 | N#Cc1ccc(CN2CC3(CCN(C(=O)c4csnn4)CC3)C2)cc1 | > 20
9 | O=S(=O)(c1ccccc1)N1CCC2(CCN(Cc3ccncc3)CC2)CC1 | > 20
10 | CN1CCN(c2ncc3ncc(=O)n(Cc4ccc(F)cc4)c3n2)CC1 | > 20
11 | CN(C)Cc1ccccc1-c1ccc2ncnc(N(C)C)c2c1 | > 20
12 | Cc1cccc(CNc2cc(-c3ccc(N(C)C)cc3)ncn2)c1 | > 20
13 | COc1ccc(Oc2ncc3ncc(=O)n(C4CC4)c3n2)cc1 | > 20
14 | Cc1nc2cnc(N(C)C)nc2n(CCC#N)c1=O | > 20
15 | COCCn1c(=O)c(-c2cc(F)cc(F)c2)nc2cnc(N3CCNCC3)nc21 | > 20
16 | O=S(=O)(c1ccccc1)N1CCC2(CCCN(c3ccccn3)C2)CC1 | > 4
17 | COc1ccc(-n2c(=O)c(C)nc3cnc(Oc4ccccc4)nc32)cc1 | > 20
18 | COc1ccc(-n2c(=O)c(-c3ccc(Cl)cc3)nc3cncnc32)cc1 | > 4
19 | O=C(c1csnn1)N1CCC2(CCCN(c3cccc(-c4ccccc4)c3)C2)CC1 | > 20
20 | N#Cc1cccc(-c2nc(N3CCNCC3)c3ccccc3n2)c1 | > 20

Row | SMILES | Potency [µM]
21 | N#CCCn1c(=O)c(CCc2ccccc2)nc2cnc(N3CCOCC3)nc21 | > 20
22 | CN(C)Cc1ccccc1-c1nc(NC2CC2)c2ccccc2n1 | > 20
23 | N#CCCn1c(=O)cnc2cnc(N3CCNCC3)nc21 | > 20
24 | O=C(c1cccc(F)c1)N1CCC2(CCN(Cc3cc(C(F)(F)F)cc(C(F)(F)F)c3)CC2)CC1 | > 20
25 | COc1ccc(-c2nc3cnc(OC)nc3n(Cc3ccc(F)cc3)c2=O)cc1 | > 20
26 | FC(F)(F)c1ccccc1-c1nc(NC2CC2)c2ccccc2n1 | > 20
27 | O=C(Nc1ccccc1)N1CC2(CCN(C(=O)c3cccc(F)c3)CC2)C1 | > 20
28 | CC(=O)N1CCC2(CC1)CN(Cc1cc(C(F)(F)F)cc(C(F)(F)F)c1)C2 | > 20
29 | COc1ccc(-c2nc3cnc(N4CCOCC4)nc3n(C[C@H]3CCCO3)c2=O)cc1 | > 20
30 | COc1ccccc1CNc1ncnc2ccc(-c3ccoc3)cc12 | > 20
31 | N#Cc1cccc(NC(=O)N2CC3(CCN(C(=O)c4cccc(F)c4)CC3)C2)c1 | > 20
32 | CC(=O)N1CCC2(CC1)CN(c1cccc(-c3ccccc3)c1)C2 | > 20
33 | COc1ccc(NC(=O)N2CCCC3(CCN(C(=O)c4cccn4C)CC3)C2)cc1 | > 4
34 | COCCn1c(=O)c(-c2ccc(OC)cc2)nc2cnc(OCc3ccccc3)nc21 | > 20
35 | COc1cccc(-c2nc(NCCc3c[nH]c4ccc(OC)cc34)c3ccccc3n2)c1 | > 20
36 | O=C(c1csnn1)N1CCC2(CC1)CN(c1ccccn1)C2 | > 20
37 | O=C(c1cnccn1)N1CCC2(CCCN(Cc3ccccc3)C2)CC1 | > 20
38 | N#CCCn1c(=O)c(-c2ccc(F)cc2)nc2cnc(Oc3ccccc3)nc21 | > 20
39 | COc1ccc2[nH]cc(CCNc3ncncc3-c3cccc(NS(C)(=O)=O)c3)c2c1 | > 20
40 | COCCNc1ncnc2ccc(-c3ccccc3C(F)(F)F)cc12 | > 20
